From PubChem BioAssay (EPA / NIEHS)
The source made the active and inactive calls. Rule for the calls: active = hit-call score of the fitted dose curve at least 0.9, where 1 is the maximum; inactive = score below 0.9.

Columns and labels:
[1] = read-out: TIMP metallopeptidase inhibitor 2 (TIMP2), TIMP2 (gene 7077); test: BSK_KF3CT_TIMP2: BioMAP Diversity Plus: KF3CT Assay for TIMP metallopeptidase inhibitor 2 (TIMP2) Biomarker Activity (AID 2283071); conditions: primary human keratinocytes with fibroblasts; actives raise or lower the signal
In short: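 Human primary keratinocyte/foreskin fibroblast co-culture dosed with chemical and sampled at 24 h. TIMP-2 levels quantified by ELISA; bidirectional fitting against DMSO negative control as baseline.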

[2] = read-out: Transforming growth factor beta 1 (TGFb1), TGFB1 (gene 7040); test: BSK_KF3CT_TGFb1: BioMAP Diversity Plus: KF3CT Assay for Transforming growth factor beta 1 (TGFb1) Biomarker Activity (AID 2283072); conditions: primary human keratinocytes with fibroblasts; actives raise or lower the signal
In short: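 Human keratinocyte plus foreskin fibroblast primary co-culture, dosed with chemical for 24 h. TGF-b1 quantified by ELISA. Activity fitted bidirectionally against DMSO negative control as baseline.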

[3] = read-out: C-C motif chemokine 2 (Homo sapiens) (UniProt P13500); test: BSK_KF3CT_MCP1: BioMAP Diversity Plus: KF3CT Assay for Monocyte Chemoattractant Protein 1 (MCP1/CCL2) Biomarker Activity (AID 2283073); conditions: primary human keratinocytes with fibroblasts; actives raise or lower the signal
In short: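 KF3CT skin co-culture (keratinocytes/foreskin fibroblasts), 24 h post-dose; MCP-1 by ELISA; gain/loss of signal fit bidirectionally vs DMSO baseline.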

[4] = read-out: Matrix Metallopeptidase 9 (MMP9), MMP9 (gene 4318); test: BSK_KF3CT_MMP9: BioMAP Diversity Plus: KF3CT Assay for Matrix Metallopeptidase 9 (MMP9) Biomarker Activity (AID 2283074); conditions: primary human keratinocytes with fibroblasts; actives raise or lower the signal;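 for AC50: MMP9 protein level quantified by ELISA in the co-culture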
In short: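 Human keratinocyte/foreskin fibroblast co-culture; compound added; 24 h; MMP-9 by ELISA; bidirectional fit vs DMSO baseline.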

[5] = read-out: urokinase plasminogen activator (uPA), PLAU (gene 5328); test: BSK_KF3CT_uPA: BioMAP Diversity Plus: KF3CT Assay for urokinase plasminogen activator (uPA) Biomarker Activity (AID 2283075); conditions: primary human keratinocytes with fibroblasts; actives raise or lower the signal
In short: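 ELISA readout of uPA, analyzed for signal gain or loss relative to DMSO, from a human primary keratinocyte–foreskin fibroblast co-culture measured 24 h after chemical treatment.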

[6] = read-out: CD40, CD40 (gene 958); test: BSK_LPS_CD40: BioMAP Diversity Plus: LPS Assay for CD40 Biomarker Activity (AID 2283076); conditions: primary human HUVEC with PBMC; actives raise or lower the signal
In short: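 ELISA readout of CD40 in HUVEC/PBMC co-culture (BSK_LPS system), 24 h post-dosing; bidirectional curve fit, DMSO baseline; parallel SRB total-protein staining for cytotoxicity.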

[7] = read-out: E-selectin (Homo sapiens) (UniProt P16581); test: BSK_LPS_Eselectin: BioMAP Diversity Plus: LPS Assay for Eselectin Biomarker Activity (AID 2283077); conditions: primary human HUVEC with PBMC; actives raise or lower the signal
In short: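 ELISA readout of E-selectin, 24 h post-dose, HUVEC + PBMC co-culture (LPS system). Gain or loss of signal vs DMSO baseline, bidirectional fit.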

[8] = read-out: Interleukin-8 (IL8), CXCL8 (gene 3576); test: BSK_LPS_IL8: BioMAP Diversity Plus: LPS Assay for Interleukin-8 (IL8) Biomarker Activity (AID 2283078); conditions: primary human HUVEC with PBMC; actives raise or lower the signal
In short: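 HUVEC + PBMC co-culture, LPS-activated; test chemicals dosed, IL-8 read by ELISA at 24 h. Bidirectional curve fit vs DMSO baseline (gain or loss of signal).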

[9] = BSK_LPS_SRB: Viability Assessment in the BioMAP Diversity Plus: LPS Assay (AID 2283079); conditions: primary human HUVEC with PBMC;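 note: total protein by sulforhodamine B absorbance as a cytotoxicity measure; measured one day after compound addition; fitted in both directions against DMSO so loss or gain of signal counts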
In short: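 HUVEC + PBMC co-culture, LPS-stimulated; compound 24 h. 10% TCA fix, 0.1% SRB stain, A560. Bidirectional fit vs DMSO.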

[10] = read-out: Interleukin-1 alpha (IL1a), IL1A (gene 3552); test: BSK_LPS_IL1a: BioMAP Diversity Plus: LPS Assay for Interleukin-1 alpha (IL1a) Biomarker Activity (AID 2283080); conditions: primary human HUVEC with PBMC; actives raise or lower the signal
In short: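 HUVEC/PBMC co-culture, LPS system; 24 h after dosing; IL-1a by ELISA; gain or loss of signal fitted bidirectionally vs DMSO baseline.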

[11] = read-out: Monocyte Chemoattractant Protein-1 (MCP1), CCL2 (gene 6347); test: BSK_LPS_MCP1: BioMAP Diversity Plus: LPS Assay for Monocyte Chemoattractant Protein-1 (MCP1) Biomarker Activity (AID 2283081); conditions: primary human HUVEC with PBMC; actives raise or lower the signal;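 for AC50: secreted MCP-1 protein quantified by ELISA in culture supernatant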
In short: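 ELISA read-out of MCP-1 after 24 h chemical dosing of a human umbilical vein endothelial cell/peripheral blood mononuclear cell co-culture stimulated with LPS. Gain or loss of signal fitted relative to DMSO controls.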

[12] = BSK_LPS_PGE2: BioMAP Diversity Plus: LPS Assay for Prostaglandin E2 (PGE2) Biomarker Activity (AID 2283082); conditions: primary human HUVEC with PBMC; actives raise or lower the signal;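 for AC50: secreted prostaglandin E2 measured by ELISA in LPS-stimulated co-culture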
In short: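 HUVEC plus PBMC co-culture stimulated with LPS; secreted PGE2 quantified by ELISA 24 h after chemical dosing. Activity fitted bidirectionally against DMSO as negative control and baseline; parallel SRB total-protein staining served as cytotoxicity check.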

[13] = read-out: Macrophage colony-stimulating factor (MCSF), CSF1 (gene 1435); test: BSK_LPS_MCSF: BioMAP Diversity Plus: LPS Assay for Macrophage colony-stimulating factor (MCSF) Biomarker Activity (AID 2283083); conditions: primary human HUVEC with PBMC; actives raise or lower the signal
In short: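 HUVEC + PBMC co-culture (human primary), 24 h post-dose; M-CSF by ELISA; gain/loss of signal fitted bidirectionally vs DMSO baseline.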

[14] = read-out: Tissue Factor, F3 (gene 2152); test: BSK_LPS_TissueFactor: BioMAP Diversity Plus: LPS Assay for Tissue Factor Biomarker Activity (AID 2283084); conditions: primary human HUVEC with PBMC; actives raise or lower the signal
In short: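 HUVEC/PBMC co-culture, LPS-activated; CD142 ELISA read 24 h post-dose; bidirectional curve fit vs DMSO negative control.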

[15] = read-out: Tumor necrosis factor (Homo sapiens) (UniProt P01375); test: BSK_LPS_TNFa: BioMAP Diversity Plus: LPS Assay for Tumour Necrosis Factor alpha (TNFa) Biomarker Activity (AID 2283085); conditions: primary human HUVEC with PBMC; actives raise or lower the signal
In short: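 Human umbilical vein endothelial cells co-cultured with PBMC were exposed to test chemical and TNFa measured by ELISA 24 h after dosing. Bidirectional curve fitting was done relative to DMSO as negative control and baseline.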

[16] = read-out: CD38, CD38 (gene 952); test: BSK_SAg_CD38: BioMAP Diversity Plus: SAg Assay for CD38 Biomarker Activity (AID 2283087); conditions: primary human HUVEC with PBMC; actives raise or lower the signal
In short: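 Fluorescence ELISA of cell-surface CD38 served as the read-out, with either increase or decrease fitted against DMSO controls. Cells were a human umbilical vein endothelium plus PBMC co-culture under SEB/TSST-1 stimulation, measured 24 h after dosing.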

[17] = read-out: CD40, CD40 (gene 958); test: BSK_SAg_CD40: BioMAP Diversity Plus: SAg Assay for CD40 Biomarker Activity (AID 2283088); conditions: primary human HUVEC with PBMC; actives raise or lower the signal
In short: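 HUVEC/PBMC co-culture, 24 h post-dose; CD40 by ELISA, fluorescence intensity; bidirectional fit vs DMSO negative control.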

[18] = read-out: CD69, CD69 (gene 969); test: BSK_SAg_CD69: BioMAP Diversity Plus: SAg Assay for CD69 Biomarker Activity (AID 2283089); conditions: primary human HUVEC with PBMC; actives raise or lower the signal;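 for AC50: cell surface CD69 protein quantified by ELISA with fluorescence detection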
In short: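 ELISA, fluorescence read-out: CD69 on human umbilical vein endothelial cell + PBMC co-culture, 24 h post-dosing. Gain or loss of signal fitted bidirectionally against DMSO baseline.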

[19] = read-out: Monocyte Chemoattractant Protein-1 (MCP1), CCL2 (gene 6347); test: BSK_SAg_MCP1: BioMAP Diversity Plus: SAg Assay for Monocyte Chemoattractant Protein-1 (MCP1) Biomarker Activity (AID 2283090); conditions: primary human HUVEC with PBMC; actives raise or lower the signal
In short: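 MCP-1 levels in the endothelial–PBMC SAg co-culture were quantified by ELISA at 24 h post-dosing; both increases and decreases versus DMSO scored. Cytotoxicity monitored by SRB total protein in parallel cultures.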

[20] = read-out: Vascular cell adhesion molecule 1 (VCAM1), VCAM1 (gene 7412); test: BSK_LPS_VCAM1: BioMAP Diversity Plus: LPS Assay for Vascular cell adhesion molecule 1 (VCAM1) Biomarker Activity (AID 2283086); conditions: primary human HUVEC with PBMC; actives raise or lower the signal
In short: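 Human umbilical vein endothelial cells co-cultured with peripheral blood mononuclear cells under LPS stimulation were exposed to test chemical for 24 h. VCAM-1 levels were then measured by ELISA, with bidirectional curve fitting relative to DMSO as negative control and baseline.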

Measured: AC50

Sequence of E-selectin (Homo sapiens) (P16581 whole entry, looked up): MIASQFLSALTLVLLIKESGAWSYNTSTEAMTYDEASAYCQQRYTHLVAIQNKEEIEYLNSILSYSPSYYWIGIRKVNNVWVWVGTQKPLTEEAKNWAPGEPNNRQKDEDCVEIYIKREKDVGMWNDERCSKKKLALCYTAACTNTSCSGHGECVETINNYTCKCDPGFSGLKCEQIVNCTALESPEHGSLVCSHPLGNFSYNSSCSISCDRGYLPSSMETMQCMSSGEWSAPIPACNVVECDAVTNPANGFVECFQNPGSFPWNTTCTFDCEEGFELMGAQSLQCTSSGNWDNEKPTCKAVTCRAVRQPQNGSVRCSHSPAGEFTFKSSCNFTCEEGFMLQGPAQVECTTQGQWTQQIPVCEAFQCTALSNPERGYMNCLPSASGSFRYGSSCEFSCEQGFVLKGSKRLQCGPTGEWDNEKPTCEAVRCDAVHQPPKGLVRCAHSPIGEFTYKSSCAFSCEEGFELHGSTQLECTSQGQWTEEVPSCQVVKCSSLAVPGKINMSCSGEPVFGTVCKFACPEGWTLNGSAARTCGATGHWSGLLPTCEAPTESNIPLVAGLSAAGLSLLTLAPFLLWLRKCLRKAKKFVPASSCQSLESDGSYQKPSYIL
Sequence of Tumor necrosis factor (Homo sapiens) (P01375 whole entry, looked up): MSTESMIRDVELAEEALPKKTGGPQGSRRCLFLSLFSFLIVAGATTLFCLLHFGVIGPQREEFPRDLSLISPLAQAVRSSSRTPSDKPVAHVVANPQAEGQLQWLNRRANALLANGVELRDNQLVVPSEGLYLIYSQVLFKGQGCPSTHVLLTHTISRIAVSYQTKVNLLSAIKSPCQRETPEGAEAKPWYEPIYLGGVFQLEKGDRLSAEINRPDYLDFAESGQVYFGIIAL

CCOC(=O)COc1cc(-c2nn(C)c(OC(F)F)c2Cl)c(F)cc1Cl
active: [18] 3.97 µM
not listed: [20]
inactive: all other assays above

CCCSP(=O)(OCC)Oc1ccc(Br)cc1Cl (stereo not given)
active: [8] 30.2 µM | [15] 35.3 µM | [16] 30.5 µM | [17] 31.9 µM | [18] 27.8 µM
not listed: [19] | [20]
inactive: all other assays above

CCOP(=S)(Oc1cnc(C(C)(C)C)nc1)OC(C)C (stereo not given)
active: [1] 38.4 µM | [4] 27.1 µM | [6] 37.9 µM | [7] 30.9 µM | [8] 30.5 µM | [9] 30.3 µM | [10] 36.7 µM | [11] 32.2 µM | [12] 31.8 µM | [13] 32.6 µM | [14] 33.1 µM | [15] 36.5 µM | [20] 32.5 µM | [16] 36.2 µM | [17] 30.8 µM | [18] 30 µM | [19] 30.7 µM
inactive: [2] | [3] | [5]

CCCOCC(=Nc1ccc(Cl)cc1C(F)(F)F)n1ccnc1
inactive: [12]
active: [1] 31.7 µM | [2] 31.1 µM | [3] 31.3 µM | [4] 28 µM | [5] 33.2 µM | [6] 22.3 µM | [7] 16.2 µM | [8] 32.5 µM | [9] 31.4 µM | [10] 31.8 µM | [11] 33.3 µM | [13] 20.9 µM | [14] 29.2 µM | [15] 31.3 µM | [17] 18.1 µM | [18] 18.9 µM | [19] 26 µM

CCc1cccc(CC)c1N(COC)C(=O)CCl
active: [4] 20 µM | [6] 13.8 µM | [7] 33.8 µM | [9] 3.97 µM | [10] 1.06 µM | [13] 13.6 µM | [15] 1.31 µM | [16] 28.6 µM | [17] 20 µM | [18] 15.4 µM | [19] 29.4 µM
inactive: [1] | [2] | [3] | [5] | [8] | [11] | [12] | [14]

CCCCN(CC)c1c([N+](=O)[O-])cc(C(F)(F)F)cc1[N+](=O)[O-]
active: [4] 22.1 µM | [6] 34.2 µM | [7] 20 µM | [13] 18.2 µM | [16] 27.9 µM | [17] 29.1 µM
not listed: [20]
inactive: all other assays above

CCC(CC)Nc1c([N+](=O)[O-])cc(C)c(C)c1[N+](=O)[O-]
active: [4] 8.34 µM | [6] 20 µM | [7] 16.8 µM | [8] 18 µM | [9] 20 µM | [10] 36.1 µM | [11] 20 µM | [13] 18.9 µM | [15] 26.4 µM | [16] 28.5 µM | [17] 20 µM | [18] 20 µM | [19] 29.1 µM
inactive: [1] | [2] | [3] | [5] | [12] | [14]

CC1=NNC(=O)N(/N=C/c2cccnc2)C1
not listed: [20]
inactive: all other assays above

CSc1nnc(C(C)(C)C)c(=O)n1N
inactive: all assays above

CC(COc1ccc(Oc2ccccc2)cc1)Oc1ccccn1 (stereo not given)
active: [6] 20 µM | [12] 3.97 µM | [20] 0.843 µM
inactive: all other assays above

N#CSCSC#N
active: [1] 5.72 µM | [2] 5.17 µM | [3] 5.31 µM | [4] 6.04 µM | [5] 6.91 µM | [6] 5.33 µM | [7] 6.28 µM | [8] 5.94 µM | [9] 5.37 µM | [10] 5.46 µM | [11] 10.6 µM | [12] 5.66 µM | [13] 5.23 µM | [15] 3.89 µM | [20] 5.56 µM | [16] 5.28 µM | [17] 7.73 µM | [18] 7.16 µM | [19] 11.9 µM
inactive: [14]

Cc1nn(-c2cc(NS(C)(=O)=O)c(Cl)cc2Cl)c(=O)n1C(F)F
not listed: [20]
inactive: all other assays above
